Data reported in PubChem BioAssay.
The source made the active and inactive calls.

What was measured:
[1] = test system: PRMT1 (protein arginine N-methyltransferase 1); experiment: PRMT1 binders on small-molecule microarrays, primary screen, biochemical, small-molecule microarray, 635 nm fluorescence (AID 1088); conditions: small-molecule microarray binding, higher = more signal;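 note: binding of Prmt1 protein to compounds spotted on small-molecule microarray slides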
[2] = yeast growth modulation, basal conditions, primary screen, YJM789 clinical isolate, OD600, 24 h (AID 1089);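 note: growth of clinical yeast isolate S. cerevisiae YJM 789 seeded 1000 cells per well; test concentration not given here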; conditions: S. cerevisiae YJM789 growth, higher = more signal, called active from +8 up or from −8 down
[3] = fission yeast growth modulation, primary screen, strain 972, OD600, 24 h, no modulator (AID 1090);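 note: basal condition with compound alone and no growth modifier present; test concentration not given here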; conditions: S. pombe 972 growth, higher = more signal, called active from +8 up or from −8 down
[4] = S. cerevisiae growth modulation with rapamycin, primary screen, strain BY4716, OD600, 96 h (AID 1091); conditions: higher = more signal, called active from +8 up or from −8 down; note: test concentration not given here
[5] = target: Torsin-1A-interacting protein 2 (Homo sapiens) (UniProt Q8NFQ8); experiment: LULL1 binders on small-molecule microarray, primary screen, cell lysate, human LULL1 lysate, 635/667 nm fluorescence (AID 1092); conditions: hLULL1 lysate binding, 635 nm fluorescence, higher = more signal;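 note: probe is lysate of COS7 cells overexpressing human LULL1; score merges per-feature 667 nm fluorescence with signal-to-noise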
Sequence of Torsin-1A-interacting protein 2 (Homo sapiens) (Q8NFQ8 whole entry, looked up): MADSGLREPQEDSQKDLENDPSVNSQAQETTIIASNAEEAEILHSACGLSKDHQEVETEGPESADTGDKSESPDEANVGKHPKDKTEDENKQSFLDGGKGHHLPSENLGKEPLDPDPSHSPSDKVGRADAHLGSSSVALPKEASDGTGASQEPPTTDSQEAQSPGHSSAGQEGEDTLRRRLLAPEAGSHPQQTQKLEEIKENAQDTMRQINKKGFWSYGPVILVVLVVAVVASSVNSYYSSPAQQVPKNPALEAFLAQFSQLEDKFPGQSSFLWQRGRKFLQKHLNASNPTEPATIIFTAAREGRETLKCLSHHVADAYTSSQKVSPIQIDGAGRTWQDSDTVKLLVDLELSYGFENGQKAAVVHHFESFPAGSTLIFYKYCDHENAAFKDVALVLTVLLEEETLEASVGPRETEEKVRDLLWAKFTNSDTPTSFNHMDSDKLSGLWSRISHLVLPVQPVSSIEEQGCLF

[6] = E. coli growth modulation, two-sided OD650, primary screen, E. coli filamentation project, strain DRC41, 24 h (AID 1093); conditions: OD650, 24 h, higher = more signal, called active from +8 up or from −8 down;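 note: MC1000 strain lacking acrAB efflux and sulA so SOS filamentation is blocked; test concentration not given here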
[7] = small-molecule microarray binders of probe aLefty2, primary screen, biochemical, biotinylated probe, 635/667 nm fluorescence (AID 1094); conditions: higher = more signal;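 note: score merges spot fluorescence near 667 nm with spot signal-to-noise ratio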
[8] = test system: Noggin (protein binding on small-molecule microarray); experiment: Noggin binders on small-molecule microarray, primary screen, biochemical, 635/667 nm fluorescence (AID 1095); conditions: 635 nm fluorescence, higher = more signal;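 note: score merges 667 nm feature fluorescence with signal to noise over triplicate slides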
[9] = target: Neurogenic locus notch homolog protein 3 (Homo sapiens) (UniProt Q9UM47); experiment: NOTCH3 binders on small-molecule microarray, primary screen, biochemical, 635/667 nm fluorescence (AID 1096); conditions: NOTCH3 binding, 635 nm fluorescence, higher = more signal
Sequence of Neurogenic locus notch homolog protein 3 (Homo sapiens) (Q9UM47 whole entry, looked up): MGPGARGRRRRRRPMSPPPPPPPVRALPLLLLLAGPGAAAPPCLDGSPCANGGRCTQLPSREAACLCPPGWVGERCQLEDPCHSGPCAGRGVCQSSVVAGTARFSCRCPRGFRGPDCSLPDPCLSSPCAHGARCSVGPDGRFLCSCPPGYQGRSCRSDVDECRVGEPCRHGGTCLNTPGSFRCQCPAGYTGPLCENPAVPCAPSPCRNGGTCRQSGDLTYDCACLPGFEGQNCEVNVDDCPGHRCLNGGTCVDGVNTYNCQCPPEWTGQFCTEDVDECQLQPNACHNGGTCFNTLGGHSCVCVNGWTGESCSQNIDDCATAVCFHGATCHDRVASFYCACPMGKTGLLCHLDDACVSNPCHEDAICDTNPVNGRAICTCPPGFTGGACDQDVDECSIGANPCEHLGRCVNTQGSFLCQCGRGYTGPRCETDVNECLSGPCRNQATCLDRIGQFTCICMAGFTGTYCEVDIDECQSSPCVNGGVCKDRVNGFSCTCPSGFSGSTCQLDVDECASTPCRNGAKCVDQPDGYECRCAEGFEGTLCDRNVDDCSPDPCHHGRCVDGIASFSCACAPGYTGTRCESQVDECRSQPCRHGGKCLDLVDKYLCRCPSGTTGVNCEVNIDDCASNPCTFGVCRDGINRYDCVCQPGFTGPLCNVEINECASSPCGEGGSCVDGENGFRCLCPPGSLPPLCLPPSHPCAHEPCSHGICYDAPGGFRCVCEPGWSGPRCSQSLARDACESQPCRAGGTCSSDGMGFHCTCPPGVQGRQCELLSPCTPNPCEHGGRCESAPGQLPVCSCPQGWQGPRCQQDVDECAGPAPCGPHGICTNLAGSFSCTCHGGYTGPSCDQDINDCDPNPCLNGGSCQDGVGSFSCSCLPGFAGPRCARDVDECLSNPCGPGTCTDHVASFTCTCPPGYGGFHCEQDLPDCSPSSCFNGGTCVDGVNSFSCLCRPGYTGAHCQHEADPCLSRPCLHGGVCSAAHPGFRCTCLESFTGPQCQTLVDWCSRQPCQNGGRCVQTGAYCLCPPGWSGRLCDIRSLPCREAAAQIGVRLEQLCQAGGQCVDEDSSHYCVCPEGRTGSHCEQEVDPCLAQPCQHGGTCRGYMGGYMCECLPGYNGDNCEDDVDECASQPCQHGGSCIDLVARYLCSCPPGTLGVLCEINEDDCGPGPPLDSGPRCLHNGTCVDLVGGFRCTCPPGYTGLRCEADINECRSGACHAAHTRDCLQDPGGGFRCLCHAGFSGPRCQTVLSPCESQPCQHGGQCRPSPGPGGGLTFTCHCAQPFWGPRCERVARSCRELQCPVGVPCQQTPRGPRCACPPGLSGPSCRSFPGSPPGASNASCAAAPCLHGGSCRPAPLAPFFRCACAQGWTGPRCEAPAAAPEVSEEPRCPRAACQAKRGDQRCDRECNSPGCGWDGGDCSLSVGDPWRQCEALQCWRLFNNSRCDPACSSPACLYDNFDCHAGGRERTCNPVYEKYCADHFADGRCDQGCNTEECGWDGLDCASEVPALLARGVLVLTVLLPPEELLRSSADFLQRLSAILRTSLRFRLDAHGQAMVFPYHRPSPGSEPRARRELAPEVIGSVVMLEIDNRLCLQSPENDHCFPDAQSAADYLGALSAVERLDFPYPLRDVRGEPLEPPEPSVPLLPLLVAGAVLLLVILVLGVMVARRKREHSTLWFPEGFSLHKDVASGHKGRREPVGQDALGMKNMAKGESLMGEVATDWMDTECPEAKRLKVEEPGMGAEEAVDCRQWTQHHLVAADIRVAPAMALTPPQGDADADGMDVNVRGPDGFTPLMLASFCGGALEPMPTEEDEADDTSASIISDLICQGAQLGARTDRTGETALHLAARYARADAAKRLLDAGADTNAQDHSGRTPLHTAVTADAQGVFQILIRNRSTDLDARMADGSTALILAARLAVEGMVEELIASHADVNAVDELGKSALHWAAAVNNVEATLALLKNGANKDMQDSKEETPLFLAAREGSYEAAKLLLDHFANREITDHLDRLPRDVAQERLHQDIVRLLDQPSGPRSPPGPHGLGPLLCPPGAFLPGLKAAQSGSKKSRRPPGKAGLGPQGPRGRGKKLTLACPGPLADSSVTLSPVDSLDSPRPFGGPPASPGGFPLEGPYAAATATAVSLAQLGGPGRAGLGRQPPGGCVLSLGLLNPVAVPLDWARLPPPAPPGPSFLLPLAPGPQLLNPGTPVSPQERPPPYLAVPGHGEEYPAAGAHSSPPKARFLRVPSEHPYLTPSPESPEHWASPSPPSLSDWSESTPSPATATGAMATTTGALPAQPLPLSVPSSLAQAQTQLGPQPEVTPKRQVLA

[10] = small-molecule microarray binders of probe aEGFR, primary screen, biochemical, biotinylated probe, 635/667 nm fluorescence (AID 1097); conditions: higher = more signal;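 note: probe is a biotinylated anti-EGFR antibody binding compounds printed on slides; score combines fluorescence near 667 nm and signal to noise of each spot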
[11] = test system: Plasmodium falciparum Sir2 (PF13_0152, Sir2A); experiment: pfSir2 binders on small-molecule microarrays, primary screen, biochemical, small-molecule microarray, 635 nm fluorescence (AID 1098); conditions: small-molecule microarray binding, fluorescence 635 nm; higher = more signal;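 note: score merges spot fluorescence intensity with its signal-to-noise ratio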
[12] = small-molecule microarray binders of probe aDKK1, primary screen, biochemical, biotinylated probe, 635/667 nm fluorescence (AID 1099); conditions: higher = more signal;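 note: score merges 667nm spot fluorescence with signal to noise across triplicate slides; reference of the scale not given here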
[13] = small-molecule microarray binders of probe aCHRDL2, primary screen, biochemical, biotinylated probe, 635/667 nm fluorescence (AID 1100); conditions: higher = more signal
[14] = splicing luciferase reporter signal modulators, primary screen, spliceosome inhibition project, cell-based, HEK293, splice +/- reporter (AID 1101); conditions: luminescence, 24 h, higher = more signal, called active from +8 up or from −8 down;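 note: HEK293 cells carrying a splicing-competent luciferase reporter gene; test concentration not given here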
[15] = target: Fibroblast growth factor 10 (Homo sapiens) (UniProt O15520); experiment: FGF10 binders on small-molecule microarrays, primary screen, biochemical, small-molecule microarray, 635 nm fluorescence (AID 1102); conditions: FGF10 binding, fluorescence 635 nm, higher = more signal
Sequence of Fibroblast growth factor 10 (Homo sapiens) (O15520 whole entry, looked up): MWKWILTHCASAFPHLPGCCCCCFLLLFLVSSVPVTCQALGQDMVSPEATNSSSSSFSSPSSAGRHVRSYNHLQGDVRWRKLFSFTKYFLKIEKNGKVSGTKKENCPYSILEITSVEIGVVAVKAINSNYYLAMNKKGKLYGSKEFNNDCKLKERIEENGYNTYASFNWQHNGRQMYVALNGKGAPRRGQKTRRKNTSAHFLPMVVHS

[16] = test system: glycogen synthase kinase-3 (GSK3A per assay name; protocol says GSK3B); experiment: GSK3 binders on small-molecule microarrays, primary screen, biochemical, small-molecule microarray, 635 nm fluorescence, GSK3A (AID 1103); conditions: small-molecule microarray binding, fluorescence 635 nm; higher = more signal; note: the record names both GSK3A and GSK3B
[17] = target: Epidermal growth factor receptor (Homo sapiens) (UniProt P00533); experiment: EGFR binders on small-molecule microarrays, primary screen, biochemical, small-molecule microarray, 635 nm fluorescence (AID 1104); conditions: EGFR binding, higher = more signal;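 note: score merges 667 nm emission intensity with spot signal to noise over triplicate slides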
Sequence of Epidermal growth factor receptor (Homo sapiens) (P00533 whole entry, looked up): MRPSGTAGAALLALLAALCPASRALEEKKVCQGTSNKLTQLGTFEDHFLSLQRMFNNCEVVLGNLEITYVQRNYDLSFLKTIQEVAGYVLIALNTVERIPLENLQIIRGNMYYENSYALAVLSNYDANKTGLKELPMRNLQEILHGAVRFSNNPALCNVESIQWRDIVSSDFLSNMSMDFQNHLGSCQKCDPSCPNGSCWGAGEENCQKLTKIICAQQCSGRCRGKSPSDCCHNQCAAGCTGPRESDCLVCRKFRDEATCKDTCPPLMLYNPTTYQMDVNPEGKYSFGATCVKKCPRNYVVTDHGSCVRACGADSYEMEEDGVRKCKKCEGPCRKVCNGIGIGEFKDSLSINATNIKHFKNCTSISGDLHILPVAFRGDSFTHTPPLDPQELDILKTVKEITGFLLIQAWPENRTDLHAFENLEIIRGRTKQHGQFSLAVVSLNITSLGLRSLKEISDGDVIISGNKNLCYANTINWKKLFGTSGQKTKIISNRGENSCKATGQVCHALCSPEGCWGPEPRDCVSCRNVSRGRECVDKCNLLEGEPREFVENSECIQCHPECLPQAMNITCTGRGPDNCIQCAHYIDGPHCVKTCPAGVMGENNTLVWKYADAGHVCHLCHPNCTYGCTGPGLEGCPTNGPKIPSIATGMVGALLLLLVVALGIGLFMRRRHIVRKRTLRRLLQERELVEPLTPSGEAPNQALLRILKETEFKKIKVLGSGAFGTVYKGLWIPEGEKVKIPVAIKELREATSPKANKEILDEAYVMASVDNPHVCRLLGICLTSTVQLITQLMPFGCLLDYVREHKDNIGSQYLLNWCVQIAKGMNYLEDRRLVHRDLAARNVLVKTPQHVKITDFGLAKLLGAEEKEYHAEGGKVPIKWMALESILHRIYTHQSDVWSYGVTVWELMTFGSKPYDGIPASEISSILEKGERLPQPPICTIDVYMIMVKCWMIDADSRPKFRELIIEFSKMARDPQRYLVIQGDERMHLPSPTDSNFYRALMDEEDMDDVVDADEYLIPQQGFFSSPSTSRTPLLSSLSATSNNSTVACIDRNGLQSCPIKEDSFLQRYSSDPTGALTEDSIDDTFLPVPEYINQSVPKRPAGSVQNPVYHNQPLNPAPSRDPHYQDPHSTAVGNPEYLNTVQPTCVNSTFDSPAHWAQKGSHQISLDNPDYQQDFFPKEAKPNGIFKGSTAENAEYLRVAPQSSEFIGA

[18] = target: Follistatin-related protein 3 (Homo sapiens) (UniProt O95633); experiment: FSTL3 binders on small-molecule microarrays, primary screen, biochemical, small-molecule microarray, 635 nm fluorescence (AID 1105); conditions: FSTL3 binding, higher = more signal;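 note: score merges emission near 667 nm and signal to noise per printed spot across three slides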
Sequence of Follistatin-related protein 3 (Homo sapiens) (O95633 whole entry, looked up): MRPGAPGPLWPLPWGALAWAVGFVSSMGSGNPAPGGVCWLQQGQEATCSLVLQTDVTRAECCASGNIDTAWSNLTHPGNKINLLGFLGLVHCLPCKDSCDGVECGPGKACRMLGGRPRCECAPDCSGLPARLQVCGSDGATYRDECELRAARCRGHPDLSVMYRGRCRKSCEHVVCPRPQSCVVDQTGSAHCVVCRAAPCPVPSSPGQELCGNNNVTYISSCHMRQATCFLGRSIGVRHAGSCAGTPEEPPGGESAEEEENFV

[19] = target: Dickkopf-related protein 1 (Homo sapiens) (UniProt O94907); experiment: DKK1 binders on small-molecule microarrays, primary screen, biochemical, small-molecule microarray, 635 nm fluorescence scan (AID 1106); conditions: DKK1 binding, higher = more signal;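 note: score merges emission near 667 nm with signal to noise over three replicate slides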
Sequence of Dickkopf-related protein 1 (Homo sapiens) (O94907 whole entry, looked up): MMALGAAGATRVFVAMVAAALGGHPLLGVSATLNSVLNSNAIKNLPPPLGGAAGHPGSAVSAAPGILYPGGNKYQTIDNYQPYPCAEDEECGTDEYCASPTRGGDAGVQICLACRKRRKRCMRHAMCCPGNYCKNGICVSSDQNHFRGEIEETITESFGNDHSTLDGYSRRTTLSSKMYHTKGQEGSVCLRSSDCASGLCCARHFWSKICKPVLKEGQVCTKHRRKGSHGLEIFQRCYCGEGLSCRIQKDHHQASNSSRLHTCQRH

[20] = test system: Inhibin beta A chain (activin A); experiment: INHBA (activin A) binders on microarrays, primary screen, biochemical, small-molecule microarray, 635 nm fluorescence scan (AID 1107); conditions: small-molecule microarray binding, higher = more signal;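 note: mouse activin A protein probed at 4.33 µg/mL on printed slides; score merges bound-protein fluorescence near 667 nm with spot signal-to-noise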

Row | SMILES | composite z-score [1] | z-score [2] | z-score [3] | z-score [4] | composite z-score [5] | z-score [6] | composite z-score [7] | composite z-score [8] | composite z-score [9] | composite z-score [10] | composite z-score [11] | composite z-score [12] | composite z-score [13] | z-score [14] | composite z-score [15] | composite z-score [16] | composite z-score [17] | composite z-score [18] | composite z-score [19] | composite z-score [20]
1 | COCC(=C=CC[C@H](O)c1ccccc1OCCO)C[C@H](O)COCc1ccccc1 | 1.55 | -0.16 (inactive) | -1.15 (inactive) | -0.619 (inactive) | 2.71 | -0.111 (inactive) | -0.0113 | 0.513 | 0.271 | 0.312 | 1.54 | 0.132 | -0.316 | -0.111 (inactive) | 1.49 | 0.342 | 0.335 | 0.3 | -0.06 | 0.627
2 | COC(=O)[C@@]1(Cc2ccc(OC)cc2)[C@H]2c3cc(C(=O)N4CCCC4)n(Cc4c(CO)[nH]cc(C)c4=O)c3C[C@H]2CN1C(=O)c1ccccc1 | 0.413 | -1.56 (inactive) | 0.801 (inactive) | 0.147 (inactive) | 3.35 | -0.391 (inactive) | 0.601 | -0.243 | 0.381 | -0.0728 | 0.488 | 2.01 | 1.13 | -1.14 (inactive) | 0.404 | 0.237 | -0.0221 | 0.158 | -0.59 | 1.02
3 | CCCCC(O)C1C=CC2C(=O)N(c3ccccc3)C(=O)C2N1Nc1ccc(C#N)cc1 (stereo not given) | 0.771 | 0.243 (inactive) | 0.634 (inactive) | 1.64 (inactive) | 3.14 | -1.11 (inactive) | 0.444 | -0.358 | 0.473 | 0.247 | 1.11 | 1.12 | 0.906 | 0.12 (inactive) | 0.398 | 0.383 | 0.0738 | -0.0673 | -0.579 | 0.513
4 | COCCCN1C(=O)[C@@]2(c3ccc([N+](=O)[O-])cc3)CC(=O)N(CC34CC5CC(CC(C5)C3)C4)[C@@H]2c2ccc(CO)cc21 | 1.27 | 0.222 (inactive) | 0.432 (inactive) | -1.33 (inactive) | 2.07 | -0.0011 (inactive) | -0.159 | 0.432 | -0.182 | -0.115 | 1.47 | -0.183 | -0.0705 | -0.515 (inactive) | 0.329 | 0.541 | -0.557 | 0.458 | -0.104 | 0.405
5 | COc1ccc([Si](C)(C)[C@H]2[C@H](CC(=O)N3CCC[C@H]3CO)O[C@@]3(C(=O)N(Cc4ccc(N5CCCCC5=O)cc4)c4ccccc43)[C@@H]2C)cc1 | 1.54 | -0.398 (inactive) | 0.591 (inactive) | -0.801 (inactive) | 2.51 | 2.32 (inactive) | -0.18 | 1.41 | 1.06 | -0.0531 | 1.17 | -0.28 | -0.466 | -1.16 (inactive) | 1.18 | 1.09 | 0.639 | 1.23 | 0.863 | 0.704
6 | COC(=O)[C@@]1(Cc2ccc(OC)cc2)[C@H]2c3cc(C(=O)N4CCCC4)n(Cc4ccc(Cl)c(C(F)(F)F)c4)c3C[C@H]2CN1C(=O)c1ccccc1 | 1 | -1.21 (inactive) | 1.37 (inactive) | 0.509 (inactive) | 3.59 | -0.304 (inactive) | 0.711 | -0.109 | 1.03 | 0.0788 | 1.38 | 1.62 | 1.23 | -0.75 (inactive) | 0.927 | 1.27 | -0.02 | 1.36 | -0.428 | 0.822
7 | CCOC(=O)C1=CC[C@@H](c2ccc(OC)cc2)N(S(=O)(=O)c2ccc(C)cc2)[C@H]1c1ccc(C)cc1 | 0.966 | 0.106 (inactive) | 0.529 (inactive) | 0.53 (inactive) | 2.84 | -0.747 (inactive) | 0.194 | 0.191 | 1.09 | 0.0656 | 0.71 | 0.528 | 0.836 | -0.0291 (inactive) | 0.642 | 1.07 | -0.0102 | 0.887 | -0.346 | 0.588
8 | O=C1OCCC=C[C@H]2OC34C=CCN(c5ccc6ccccc6c5)C(=O)[C@H]3N(CCO)C(=O)[C@@H]4C12 (stereo not given in full) | -0.3 | -0.735 (inactive) | -0.737 (inactive) | -0.171 (inactive) | -0.686 | -0.021 (inactive) | -0.314 | -0.251 | 0.301 | -0.0353 | 1.89 | -0.886 | -0.465 | -0.502 (inactive) | -0.0326 | -0.327 | -0.405 | -0.114 | -0.951 | -0.666
9 | COC(=O)C1=CC(CCCO)=CC(c2cccs2)N(Cc2cc3c(cc2Br)OCO3)C=C1C(=O)OC (stereo not given) | 1.56 | 0.74 (inactive) | -0.997 (inactive) | 0.132 (inactive) | 3.17 | 0.923 (inactive) | 0.109 | 0.404 | 1.12 | 0.236 | 1.53 | 0.718 | 0.628 | -0.478 (inactive) | 1.17 | 1.3 | 0.511 | 0.908 | 0.166 | 1.01
10 | COC(=O)[C@@]1(Cc2ccc(F)cc2)[C@H]2c3cc(C(=O)N4CCCC4)n(CCc4ccccn4)c3C[C@H]2CN1C(=O)c1ccccc1 | -0.63 | -0.0526 (inactive) | 0.804 (inactive) | 0.414 (inactive) | 2.89 | -0.223 (inactive) | 0.181 | -0.701 | 0.572 | -0.164 | 0.785 | 0.507 | 1.02 | -1.31 (inactive) | 0.577 | -0.73 | -0.559 | -0.575 | -0.554 | 0.987
